aSyn 5UTR act: Activators via SNCA 5'UTR binding, MLPCN. activity score, % (tested at 7.5 µM), hits read low. alpha-synuclein 5'UTR reporter, activators screen. AID 1814, 2009. hit rate 7.1% among 300,000; in the data active = activity score below about -60%
An asterisk follows results filed as active. Only a selection was taken, and hits are over-represented in it overall.

SMILES | aSyn 5UTR act
CC(C)(C)c1csc(NC(=O)C2=COCCO2)n1 | -107*
Cc1ccc(NC(=O)COc2ccc3c(c2)CCC3)nc1 | -98*
Cc1ccccc1N(CC(=O)NC1CCCC1)C(=O)c1csnn1 | -146*
O=C(/C=C/c1c[nH]c2ccccc12)c1cccc2ccccc12 | -95*
CCCCNC(=O)c1cc(-c2ccc(F)cc2)on1 | -592*
O=c1oc2ccccc2cc1-c1ccc(O)cc1 | -101*
C/C(=N\NC(=O)c1ccco1)c1cc2ccccc2o1 | -94*
N#C/C(=C(/O)CN1CCCCC1)c1nc(-c2ccc(Cl)cc2)cs1 | -110*
COc1ccccc1C(=O)Nc1nc2cc3c(cc2s1)OCCO3 | -64*
Cc1cc(C)c(S(=O)(=O)Nc2cc(SCC(=O)O)c(O)c3ccccc23)cc1C | 67
O=C(CSc1nc(-c2ccc(F)cc2)cs1)NCCN1C(=O)CSC1=O | -62*
Cc1sc2ncnc(N/N=C/c3ccc(O)cc3)c2c1C | -64*
CC(C)(C)NCC(=O)N/N=C/c1ccc(OCc2ccccc2)cc1 | -72*
Fc1ccccc1N1CCN(c2cnc3ccccc3n2)CC1 | -70*
COCC(=O)Nc1c(C(=O)Nc2ccc3c(c2)OCCO3)oc2ccccc12 | -72*
COc1ccc(/C=C/C(=O)N2CCCc3ccccc32)cc1 | -93*
CCC(=O)Nc1nc(-c2ccc3c(c2)CC(C)N3S(C)(=O)=O)cs1 (stereo not given) | -70*
Clc1ccc(CSc2ccc(-c3ccccn3)nn2)cc1 | -132*
O=[N+]([O-])c1cc(S(=O)(=O)/N=C(/c2ccccc2)N2CCOCC2)ccc1Cl | -83*
CCN(C)c1ccc(/C=N\n2nnnc2N)cc1 | -115*
Cc1ccc(OCC(=O)Nc2ccc3c(c2)OCO3)c(C)c1 | -175*
COc1cccc(-c2cc(C(=O)NCCCn3ccnc3)c3ccccc3n2)c1 | -70*
COc1ccc(NC(=O)c2scc(S(=O)(=O)C(C)C)c2N)cc1 | -193*
Cc1cnc(NC(=O)C2CCC(C(C)(C)C)CC2)s1 (stereo not given) | -64*
CCOC(=O)N/N=C/c1cccc(Cl)c1Cl | -97*
SMILES | aSyn 5UTR act
CSc1nsc(SCC(=O)Nc2ccc(F)cc2F)n1 | -101*
Cc1nc(NC(=O)c2ccccc2)sc1-c1csc(Nc2ccc(Cl)cc2Cl)n1 | -84*
CN(C(=O)c1ccc2c(Cl)c3c(nc2c1)CCC3)c1ccccc1 | -223*
CCc1ccc(/C=C2/C(=O)N(C)C(=S)N2CC(=O)OC)s1 | -81*
COC1c2ccccc2C(=O)N1CCc1ccc(Cl)cc1 (stereo not given) | -73*
CC(=O)Nc1ccc(NC(=O)c2ccccc2S(=O)(=O)c2ccccc2[N+](=O)[O-])cc1 | -81*
CCOc1ccc(NC(=O)c2ccc(OC)cc2)cc1 | -114*
Cc1cccc(-c2nc3cc([N+](=O)[O-])ccc3o2)c1 | -130*
O=C(CSc1cccs1)Nc1ccc2ccccc2c1 | -126*
Cn1c(=NC(=O)COc2ccccc2)sc2cccc(F)c21 | -150*
c1csc(C2Nc3ccccc3-c3nc4ccccc4n32)c1 (stereo not given) | -83*
COc1cccc(/C=N/Nc2ncccc2[N+](=O)[O-])c1OC | 92
Cc1nc2c3cnn(-c4ccc(C)c(C)c4)c3ncn2n1 | -191*
CCOc1ccc(-c2nc(CSCC(=O)N3CCN(c4cccc(OC)c4)CC3)c(C)o2)cc1 | 68
Nc1ccccc1C(=O)Nc1cccc2ccccc12 | -204*
COCCn1c(C)cc(C(=O)COC(=O)c2ccc3ncsc3c2)c1C | -151*
O=C(CSc1nnc(-c2ccccc2Cl)o1)N1CCOCC1 | -124*
Fc1ccc(F)c(C2=NNC(=Nc3ccccc3F)SC2)c1 | -110*
COc1ccc(C2Nc3ccccc3C(=O)N2c2ccc(C)cc2)cc1Cn1nnc2ccccc21 (stereo not given) | -122*
[O-]/[N+](=C\c1ccncc1)c1ccc(Br)cc1 | -225*
COc1ccc(/C=N/NC(=O)c2cccnc2)cc1COc1ccc([N+](=O)[O-])cc1 | -75*
CC(C)(C)C(=O)N1CCN(c2ccc([N+](=O)[O-])cc2Cl)CC1 | -64*
O=S(=O)(c1ccc(Cl)cc1)N1c2ccccc2Oc2nc3ccccc3nc21 | -96*
COc1ccc2oc(-c3ccco3)cc(=O)c2c1 | -129*
CC(/C=N/Nc1nc(C)cc(=O)[nH]1)=C\c1ccccc1 | -67*
SMILES | aSyn 5UTR act
COC(=O)c1ccc(NC(=O)c2nc(S(=O)(=O)Cc3cccc(C)c3)ncc2Cl)cc1 | 55
Cc1cc(C(=O)OCC(=O)Nc2c(F)cccc2F)c(C)n1-c1ccccc1 | -103*
CCCCOc1ccc(C(=O)Nc2ccncc2)cc1 | -123*
CN1CCN(S(=O)(=O)c2ccc(Br)c3nsnc23)CC1 | -70*
CCC(C)NC(=O)c1cc(-c2ccc3c(c2)OCO3)on1 (stereo not given) | -141*
COc1ccc(-c2cnc3c(-c4ccc(F)cc4)cnn3c2N)cc1 | -241*
CCCCc1ccc(NC(=O)CC(C)(C)C)cc1 | -159*
O=C(Nc1ccc(Br)cc1)Nc1ccccc1F | -232*
Cc1ccc(Nc2c(-c3ccco3)nc3ccccn23)cc1 | -83*
N#C/C(=C\c1ccncc1)c1nc2ccccc2[nH]1 | -77*
C=CCNC(=S)NC(=O)c1oc2ccccc2c1C | -155*
O=C(CNC(=O)c1cn2ccccc2n1)Nc1ccc(F)c(F)c1 | -209*
CC1CCCN(c2ccc(C(=O)NCC3CCCO3)cn2)C1 (stereo not given) | -88*
CN(C)C(=O)c1cc(C(=O)c2ccc(C(F)(F)F)cc2)c[nH]1 | -151*
Cc1ccc(C)c(C(=O)CSc2nnnn2C(C)C)c1 | -65*
CCC(=O)Nc1ccc2oc(-c3cccnc3)nc2c1 | -101*
Cn1c(SCc2cccc(F)c2)nnc1-c1cnccn1 | -98*
Cc1nn(-c2nc3ccccc3s2)c(N)c1-c1ccccc1 | -224*
O=c1c2sccc2nc(SCc2cc(=O)n3cc(Br)ccc3n2)n1Cc1ccccn1 | -90*
c1ccc(Nc2nc3ccccc3n3nnnc23)cc1 | -75*
Cc1nn(-c2nc3ccccc3s2)c(N)c1-c1ccc(Cl)cc1 | -203*
CCN(CC)S(=O)(=O)c1ccc(-c2cn3cc(Cl)ccc3n2)cc1 | -91*
c1ccc(CSc2nnc(-c3ccco3)o2)cc1 | -97*
COc1ccc(C(=O)N2CCc3ccc(NC(=O)c4ccccn4)cc3C2)cc1F | -101*
N#C/C(=C(/O)CSc1ccccn1)c1nc2ccccc2s1 | -62*
SMILES | aSyn 5UTR act
c1ccc(SCc2nc(-c3cccnc3)no2)cc1 | -103*
Cc1ccc(/C=N/NC(=O)c2cccs2)o1 | -65*
O=C(Nc1ccccc1C(F)(F)F)c1cc(-c2cccc(O)c2)on1 | -142*
O=C(Nc1ccc2oc(-c3ccc(Cl)c(Cl)c3)nc2c1)c1ncn[nH]1 | -168*
CC(=O)c1ccc(NC(=O)C(C)OC(=O)c2ccc3c(c2)nc(C)n3-c2ccccc2)cc1 (stereo not given) | -91*
c1ccc(CSc2nnc(-c3cccnc3)o2)cc1 | -123*
C=CCN(CC=C)CCOc1ccc(OC(C)C)cc1 | -63*
S=C(NCCc1ccccc1)NC1CCCCCC1 | -114*
COCCn1c(-c2ccccc2)cnc1N | -83*
COc1ccc(/C=C/c2n[nH]c(=O)c(C#N)c2C)cc1 | -71*
O=C(N/N=C/c1cn(-c2cccs2)nc1-c1ccccc1)c1ccccc1Br | -73*
C/C(=N\Nc1nc2ccccc2s1)c1ccc2c(c1)OCO2 | -176*

High-throughput results deposited in PubChem BioAssay by Broad Institute.
